The source made the active and inactive calls. No rule for the calls is given here.
tested on: Aerobactin synthetase IucA (Klebsiella pneumoniae, hypervirulent); assay: biochemical IucA inhibition screen of LOPAC library by absorbance (AID 1346212); conditions: IucA enzyme assay, absorbance (OD) readout; hits give low values;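 tested at 8 µM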;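 also: 100% = no compound wells and 0% = no enzyme wells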

Q: How did the remaining activity turn out when O=C1NC(=S)S/C1=C/c1cc(Br)ccc1OCc1ccccc1Br was run?
A: 116% (inactive)

Q: How did the remaining activity turn out when Nc1ncnc2c1ncn2C1CCCO1 (configuration not stated) was run?
A: 75.8% (inactive)

Q: With N[C@H](C(=O)O)c1cc(O)cc(O)c1 as the compound, how does the remaining activity read?
A: 108% (inactive)

Q: Which remaining activity does the source give for CC(=O)C(C)=O here?
A: 97% (inactive)

Q: With O=c1ccc2c(OCCCCc3ccccc3)c3ccoc3cc2o1 as the compound, how does the remaining activity read?
A: 123% (inactive)

Q: With CNC(=O)c1cc2c(cn1)[nH]c1ccccc12 as the compound, how does the remaining activity read?
A: 97.3% (inactive)

Q: CCN(CC)C(=O)c1ccc(O)c(OC)c1 was tested. Which remaining activity did it give?
A: 122% (inactive)

Q: NC(N)=N[C@@H](CCC(=O)O)C(=O)O was tested. Which remaining activity did it give?
A: 115% (inactive)

Q: With O=C(O)/C=C/c1cnc[nH]1 as the compound, how does the remaining activity read?
A: 101% (inactive)

Q: COc1cc2c(cc1O)CC[C@@H]1[C@@H]2CC[C@]2(C)[C@@H](O)CC[C@@H]12 was tested. Which remaining activity did it give?
A: 116% (inactive)

Q: For Nc1c(C(=O)Nc2nnc(-c3ccccc3)s2)sc2nc3c(cc12)CCCCC3, which remaining activity is on record?
A: 109% (inactive)

Q: How did the remaining activity turn out when Cc1ccccc1/C=C/C1=NCCN1 was run?
A: 120% (inactive)

Reference: PubChem BioAssay
